PubChem BioAssay (NCI)
Compounds without any hit were thinned out: in the full panel of roughly 83,000, 20% have a hit.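 The test compound was applied at a single concentration to cells in 96-well plates for 48 hours, and percent growth was recorded.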 Values without a mark were called inactive. Active and inactive are the calls of the source.

system: LOX IMVI melanoma; assay: NCI-60 one-dose screen, 48 h (100 = growth as untreated, 0 = no growth, -100 = all killed); conditions: 10 µM
Method: Growth inhibition of the LOX IMVI human tumor cell line is measured as a screen for anti-cancer activity. Cells are grown in 96 well plates and exposed to the test compound for 48 hours. Compounds are tested at a single concentration, which is 10^-5 M for most compounds. The reported endpoint is percent growth (GI% or GIPRCNT), where numbers from 0 - 100% represent growth inhibition, and numbers from -100% - 0 represent cell death. For example, a value of 40 represents 60% growth inhibition. A value of 0 means no net growth occurred over the course of the experiment. A value of -40 indicates 40% of cells at the beginning of the experiment died by the end of the experiment. A value of -100 means all cells are dead at the end of the experiment.
NCI-60 Human Tumor Cell Lines Screen was performed using the standard one-dose NCI protocol, which is described in more detail at https://dtp.cancer.gov/discovery_development/nci-60/default.htm.
Compounds with GIPRCNT values below 10 were considered active. Activity score was based on GIPRCNT using the following formula: […]
Score is 0 for GIPRCNT values of 100 or above, 50 for GIPRCNT values of 0, and 100 for GIPRCNT values of -100.

SMILES	growth
C#C[C@]1(O)CC[C@H]2[C@@H]3CC=C4c5sc(Nc6cc(C)cc(C)n6)nc5CC[C@]4(C)[C@H]3CC[C@@]21C	-96% (active)
COc1cccc(C(=O)CSc2nc(-c3ccc(OCc4ccccc4)c(OC)c3)c(C#N)c(=O)[nH]2)c1	85.7%
O=C(CSc1nc2ccccc2c(=O)n1-c1ccc(Cl)cc1)Nc1ccc(-c2nc3ccc([N+](=O)[O-])cc3[nH]2)cc1	-30% (active)
Cn1cc(-c2nnc(N)nc2-c2c[nH]c3ccc(F)cc23)c2cc(Br)cnc21	47%
COc1cccc(O)c1/C=C1\SCc2cc3c(OC)cccc3[o+]c21	103%
COc1cc(-c2nc3ccc(C)cc3[nH]2)ccc1OCc1nnc(-c2ccccc2Br)o1	71.8%
O=C(CC(=O)Nc1ccc(Oc2ncnc3scc(Nc4n[nH]c(=S)s4)c23)cc1)Nc1ccc(Br)cc1	66.2%
COc1ccc(C(=O)COc2ccc(NC(=O)Nc3ccccc3)cc2)cc1	58.9%
O=C1NC2C=CC=CC2/C1=C1/SC(=S)N(C2CC(=O)N(c3ccc(Br)cc3)C2=O)C1=O (stereo not given)	33.8%
Cn1cc(-c2cc3nc(-c4c[nH]c5ccccc45)cc(N)n3n2)c2cc(Cl)ccc21	-91.6% (active)
CCOC(=O)c1ccc(NC(=O)CSC(CC(=O)c2sc(Nc3ccccn3)nc2C)c2ccccc2F)cc1 (stereo not given)	-76.8% (active)
Cn1cc(-c2nnc(N)nc2-c2c[nH]c3ccccc23)c2cc(Br)cnc21	-75.6% (active)
CC1[C@H]2[C@H](C[C@H]3[C@@H]4CC=C5c6sc(Nc7cccc(Cl)n7)nc6CC[C@]5(C)[C@H]4CC[C@@]32C)O[C@]12CC[C@@H](C)CO2 (stereo not given in full)	79.6%
COc1cc2oc(-c3cccc(C(=O)Nc4ccc(Cl)cc4)c3)cc(=O)c2c(OCCN)c1OC	-84.3% (active)
COc1ccc(C2c3sc4ccc(C)cc4c3Oc3nc[nH]c(=O)c32)cc1 (stereo not given)	92.5%
O=C1S/C(=C\c2ccc([N+](=O)[O-])cc2)C(=O)N1CCN1CCCCC1	98.6%
COc1ccc(OC)c(-n2cc(C#N)c(N)c2C(=O)c2ccc(Cl)cc2Cl)c1	48.2%
C#CCOc1cc(N(CC)CC)ccc1C(C(=O)NC(C)(C)C)N(C(=O)C1CCc2cc(F)ccc2O1)c1ccc(F)cc1F (stereo not given)	-5.11% (active)
Nc1nnc(-c2c[nH]c3ncc(Br)cc23)c(-c2c[nH]c3ccc(Br)cc23)n1	37.6%
COc1cc2oc(-c3cccc(C(=O)Nc4ccc(Cl)cc4)c3)cc(=O)c2c(OCCNC(=O)[C@@H](N)CO)c1OC	-79.1% (active)

SMILES	growth
COc1ccc(Cc2nn(CC(=O)N/N=C/c3ccc(Br)cc3)c(=O)c3c(C)noc23)cc1	25.9%
O=C(Nc1ccc(Oc2ncnc3scc(Nc4n[nH]c(=S)s4)c23)cc1)C1(C(=O)Nc2cccc(C(F)(F)F)c2)CC1	30.4%
COc1ccc(C2OC[C@@]3(C)C4CC[C@]5(C)C(CC=C6C7CC(C)(C)CC[C@]7(C(=O)O)CC[C@]65C)[C@@]4(C)C[C@@H](O)[C@@H]3O2)cc1 (stereo not given in full)	70.8%
CCOc1ccc(/C=N/NC(=O)Cn2nc(Cc3ccc(OC)cc3)c3onc(C)c3c2=O)cc1	4.69% (active)
COc1ccc2[nH]cc(-c3nc(N)nnc3-c3cn(C)c4ncc(Br)cc34)c2c1	20%
Cc1cc(N=C2NC(=O)S/C2=C\c2ccc(F)cc2)n[nH]1	-59.8% (active)
O=C(Nc1ccc(OCC(=O)c2ccc(Cl)cc2)cc1)Nc1ccc(Cl)c(C(F)(F)F)c1	-37.8% (active)
O=C(c1ccc(F)cc1)C(c1c[nH]c2ccccc12)c1c[nH]c2ccccc12	-76.3% (active)
COc1ccccc1-n1cc(C#N)c(N)c1C(=O)c1ccc(Cl)cc1Cl	39.5%
Cn1cc(-c2cc(N)n3nc(-c4cn(C)c5ccccc45)cc3n2)c2cc(F)ccc21	-86.2% (active)
Cc1ccc(-c2nc(C#N)c(S(=O)(=O)N3CCN(S(C)(=O)=O)CC3)o2)cc1	-88.6% (active)
Cn1cc(-c2nc(N)nnc2-c2c[nH]c3ccccc23)c2cc(Br)cnc21	15.6%
Cc1ccc2c(c1)C(=O)/C(=C/c1c[nH]c3ccccc13)S2	19.1%
O=[N+]([O-])c1cccc(-c2nnc3c(/C=C/c4ccccc4O)nc4ccccc4n23)c1	56.1%
O=C(CN1CCN(c2ncnc3c2cnn3-c2ccccc2)CC1)Nc1ccc(Cl)cc1	39.9%
O=C(CN1CCN(c2ncnc3c2cnn3-c2ccccc2)CC1)Nc1ccc(Br)cc1	81.8%
Fc1ccc(-c2csc(Nc3cccc(Nc4nc(-c5ccc(F)cc5)cs4)c3)n2)cc1	39.3%
COc1cc(Nc2nc(O)c(/C=C3\C=Nc4ccccc43)s2)cc(OC)c1OC	-61.5% (active)
Cn1cc(/C=C(/SS/C(=C/c2cn(C)c3cccc(C(=O)O)c23)C(=O)O)C(=O)O)c2c(C(=O)O)cccc21	48.9%
CC(C)(C)c1cc(/C=C2\S/C(=N/c3ncn[nH]3)NC2=O)cc(C(C)(C)C)c1O	-7.75% (active)
